Screens from PubChem BioAssay.
MCL1 BIM primary: disrupts human MCL1 binding to BIM-BH3 peptide; Q07820; GST-MCL1 / FITC-Bim-BH3 fluorescence polarization; inhibition, % at 10.9 µM; 320,000 tested, 0.68% active;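 active means inhibition above the mean inhibition of all tested compounds plus 3 SD, set per campaign, cut at about 40% in these data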;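 further: 0% = DMSO wells and 100% = unlabeled Bim-BH3 peptide control; higher means more loss of mP so more displacement of Bim peptide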
Target sequence (Q07820 whole entry, looked up): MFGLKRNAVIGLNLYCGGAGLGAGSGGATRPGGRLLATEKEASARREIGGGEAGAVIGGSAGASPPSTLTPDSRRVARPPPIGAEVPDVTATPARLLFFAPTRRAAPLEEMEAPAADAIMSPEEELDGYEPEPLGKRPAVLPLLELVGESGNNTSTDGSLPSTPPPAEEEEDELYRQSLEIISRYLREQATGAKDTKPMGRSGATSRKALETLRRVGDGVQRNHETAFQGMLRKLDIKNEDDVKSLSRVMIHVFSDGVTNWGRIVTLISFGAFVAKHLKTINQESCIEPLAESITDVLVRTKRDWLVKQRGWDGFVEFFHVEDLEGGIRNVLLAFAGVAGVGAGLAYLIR
Mcl-1 Bim block: human Bim-Mcl-1 interaction inhibition; Q07820; Bead-based flow cytometry, Bim peptide-Mcl-1 binding; inhibition, % at 10 µM; 190,000 tested, 0.1% active; AID 1009; in the data active means inhibition above about 40%;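 further: 0% = no compound tracer wells and 100% = peptide blocker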
Mcl1-Bid inh: Mcl-1/Bid interaction inhibition; Q07820; 220,000 tested, 0.97% active; AID 1021; TR-FRET Mcl-1/Bid-Dy647 peptide binding, 1536-well; inhibition, % at 21.7 µM;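 active means compounds that cut the binding signal by more than half at the single screening dose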;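 further: His-tagged Mcl-1 with europium anti-His antibody binding Bid BH3 peptide; 0% = Mcl-1 plus peptide wells and 100% = peptide-only wells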
Mcl1 Noxa PPI: disrupts binding of human Mcl-1 to Noxa peptide. Q07820. TR-FRET Mcl-1/Noxa peptide binding, 2 h. inhibition, % at 21.7 µM. 220,000 tested, 1.5% active;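 active means compounds that cut the protein-peptide binding signal by more than 50% relative to plate controls in a single-dose test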;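 further: His-tagged Mcl-1 with rhodamine Noxa BH3 peptide and terbium anti-His antibody; 0% = Mcl-1 plus Noxa peptide wells and 100% = peptide-only wells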
Bcl-xL conf: counter-screen for MCL1 inhibitors: confirmation of human Bcl-xL inhibitors; 1,700 tested, 54% active; GST-Bcl-xL / FITC-Bim BH3 peptide FP binding; inhibition, % at 10.9 µM; AID 2166; shares compounds with MCL1 BIM primary;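 active means inhibition above a cutoff equal to the mean inhibition of all tested compounds plus 3 SD, cut at about 30% in these data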;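 further: 0% = DMSO wells and 100% = unlabeled Bim BH3 control peptide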
Target sequence (Q07817 whole entry, looked up): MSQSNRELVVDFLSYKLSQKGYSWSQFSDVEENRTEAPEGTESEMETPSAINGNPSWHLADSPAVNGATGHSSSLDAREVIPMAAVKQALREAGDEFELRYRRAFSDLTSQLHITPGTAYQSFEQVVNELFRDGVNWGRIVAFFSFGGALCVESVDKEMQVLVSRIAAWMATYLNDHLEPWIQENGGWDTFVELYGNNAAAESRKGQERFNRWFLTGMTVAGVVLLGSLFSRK
MCL1 BIM confirm: MCL1-BIM-BH3 interaction inhibition, confirmation. shares compounds with MCL1 BIM primary. GST-MCL1 / FITC-Bim-BH3 fluorescence polarization. inhibition, % at 10.9 µM. 1,700 tested, 61% active;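 active means inhibition above the average of all tested compounds plus 3 SD, cut at about 40% in these data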;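 further: 0% = DMSO wells and 100% = unlabeled Bim-BH3 control peptide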
* = called active by the depositor; x = no result shown; + = active, no number. Rows were chosen to be rich in hits. Some 2% of all compounds tested hit in one or more screens of this group.

SMILES	MCL1 BIM primary	Mcl-1 Bim block	Mcl1-Bid inh	Mcl1 Noxa PPI	Bcl-xL conf	MCL1 BIM confirm
CCOC(=O)N/N=C\c1ccc([N+](=O)[O-])o1	63.9*	0.0	-37.3	0.8	0.6	2.2
CC(C)(C)NC(=O)NC(=O)CN1CCCc2ccccc21	84.5*	-4.0	-71.8	-3.1	10.8	12.7
Clc1ccccc1OCCN1CCCCC1	4.6	-3.0	20.3	15.6	x	x
O=C1/C(=C/c2cccc(Cl)c2)CSc2sccc21	56.2*	x	-6.3	7.4	8.9	4.8
Cc1ccc(-c2cc(-c3ccc(F)cc3)nc(N)c2C#N)o1	-4.2	0.0	37.6	49.2	x	x
CCCCNC(=O)c1ccc2nc(-c3ccco3)c(-c3ccco3)nc2c1	59.5*	3.0	-5.1	93.1*	25.4	34.7
O=S(=O)([N-]c1nc2ccccc2nc1-[n+]1ccccc1)c1ccccc1	-3.1	-2.0	-13.6	-8.1	x	x
COc1ccc(C(=O)NC(=S)Nc2cccnc2)cc1[N+](=O)[O-]	41.6*	-4.0	-24.4	13.2	21.9	19.1
Oc1ccc2nnc3c(Br)cnn3c2c1	+	x	x	x	167.5*	+
O=C1C(Br)=Cc2cccc3cccc1c23	134.6*	x	-6.6	4.7	96.7*	133.1*
CN(C)/C=C1\SC(=S)N(c2ccc(Br)cc2)C1=O	175.9*	x	-28.4	28.7	+	+
COc1cccc2c(SCC(=O)N/N=C/c3ccc(O)c(O)c3)cc(C)nc12	42.6*	10.0	-15.6	63.6*	36.3*	71.9*
S=c1[nH]ncn2c1cc1oc3ccccc3c12	3.6	0.0	-33.6	14.7	x	x
O=C(O)c1ccc(Nc2nc(-c3cccnc3)cs2)cc1O	18.4	x	x	x	x	x
O=C(C[n+]1cc(Br)cc2ccccc21)c1ccc(Br)cc1	93.8*	x	x	x	54.5*	73.8*
NC(=O)CC1Nc2cccc3cccc(c23)NC1=O (stereo unspecified)	31.6	-2.0	-104.9	42.2	x	x
COc1cc(C(=O)O)ccc1OCc1ccncc1	-24.8	x	x	x	x	x
Cc1cc(C)n2nc3nc4c(cc3c2n1)CCCC4	105.6*	-2.0	15.5	34.7	21.5	18.5
CN(C)S(=O)(=O)c1cccc(NC(=O)c2cccc(S(=O)(=O)N3CCCCC3)c2)c1	-2.2	x	x	x	x	x
Cc1ccc(C(=O)O)cc1-c1ccc(/C=C2/NC(=O)N(c3ccccc3)C2=O)o1	52.3*	3.0	26.9	69.8*	36.2*	62.8*
CCn1cc(C(=O)N[C@@H](CCSC)C(=O)NC(C)(C)CO)c(=O)c2cc3c(cc21)OCO3	16.3	x	x	x	x	x
Nc1cccc2c1C(=O)N(CC(=O)NC13CC4CC(CC(C4)C1)C3)C2=O	31.8	-2.0	-23.3	21.9	x	x
COc1ccc(NC(=O)C2CCN(S(=O)(=O)c3cccc4nonc34)CC2)cc1	-11.7	x	x	x	x	x
COc1ccc(C(=O)N/N=C/c2cc3ccccc3[nH]c2=S)cc1	44.4*	27.0	-106.8	44.3	6.9	28.2
Cc1ccc(-c2nc3ccccc3o2)cc1NC(=S)NC(=O)/C=C/c1ccco1	-1.1	-2.0	2.4	3.9	x	x
SMILES	MCL1 BIM primary	Mcl-1 Bim block	Mcl1-Bid inh	Mcl1 Noxa PPI	Bcl-xL conf	MCL1 BIM confirm
Cc1cnc(C(=O)OCC(=O)Nc2ccc(Br)c(C)c2)cn1	7.5	x	x	x	x	x
O=C(CSc1nc2ccccc2s1)Nc1cc(S(=O)(=O)N2CCOCC2)ccc1O	43.0*	13.0	31.9	105.2*	22.6	49.4*
CN(C(=O)CN1C(=O)C2C3CC(C(Br)C3Br)C2C1=O)C1CCCCC1 (stereo unspecified)	0.3	x	x	x	x	x
Cc1ccc2nc(NC(=O)c3ccccn3)sc2c1	9.8	-2.0	-84.2	-16.5	x	x
N#CC1=C(N)C(C#N)(C#N)C(c2ccc[nH]2)C2CCCC=C12 (stereo unspecified)	72.4*	0.0	-22.8	8.5	38.9*	26.9
CC(=O)c1ccc(N2CCN(C(=O)C3CCN(S(=O)(=O)c4cccs4)CC3)CC2)cc1	2.4	x	x	x	x	x
O=C(O)C1CCCC2CN3CCc4c([nH]c5ccccc45)C3C(O)C21 (stereo unspecified)	104.0*	x	x	x	29.4	31.2
Cc1ccccc1NC(=O)CSc1nnc(C2CC2)n1CC1CCCO1 (stereo unspecified)	3.8	x	x	x	x	x
Cc1ccc(C)n1-c1ccccc1N	86.8*	-5.0	-30.1	11.2	-123.4	-193.8
CCC(C)(C)C1CCc2[nH]nc(C(=O)NCc3ccccn3)c2C1 (stereo unspecified)	1.6	x	x	x	x	x
O=C(CN(C(=O)CNC(=O)c1ccco1)c1ccc(F)cc1)NC1CCCCC1	-5.5	x	x	x	x	x
Cc1cccc(N2CCN(C(=O)c3ccc(-n4cncn4)c([N+](=O)[O-])c3)CC2)c1C	-1.1	x	x	x	x	x
CC(C)CN1C(=O)c2ccc(C(=O)Nc3c[nH]c(=O)[nH]c3=O)cc2C1=O	7.5	1.0	-26.5	-2.7	x	x
Cc1nn(C)cc1C1C2=C(CC(C)(C)CC2=O)N(c2ccccc2)C2=C1C(=O)CC(C)(C)C2	3.1	-3.0	-33.1	-5.0	x	x
Nc1nnnn1/N=C/c1cc(Cl)cc(Cl)c1O	133.0*	x	x	x	133.9*	147.9*
CCCn1c(/C=C/c2cc[n+](C)cc2)nc2ccccc21	71.5*	x	x	x	52.5*	56.1*
CCOc1ccc(N=c2scc(-c3ccccc3)n2CCO)cc1	1.5	-7.0	8.3	13.7	x	x
CN1CC=C2C(C#N)=C(N)C(C#N)(C#N)[C@H](c3cccs3)[C@H]2C1	118.1*	x	-14.2	10.6	62.9*	70.8*
O=C1CSC(=S)N1/N=C/c1ccc(O)c(O)c1O	84.9*	x	100.1*	100.6*	74.7*	93.5*
CCOc1cccc(NC(=O)C2CC(=O)N(C)C(=Nc3cccc(F)c3)S2)c1 (stereo unspecified)	42.4*	-5.0	-1.4	21.6	-0.7	0.5
Oc1ccc(-c2cn3c(n2)SCC3)cc1O	60.0*	7.0	-133.6	95.2*	30.4*	54.9*
CSc1ccc(C2C(C#N)=C(N)Oc3cc4c(cc32)OCO4)cc1 (stereo unspecified)	43.4*	0.0	-23.9	10.4	3.3	6.6
C=CCOc1cccc(C2C(C(=O)c3ccc(C)o3)=C(O)C(=O)N2c2nccs2)c1 (stereo unspecified)	162.3*	2.0	-73.9	7.3	137.4*	162.4*
COCCN1C(=O)Cc2c1nc(N)c1c(N)nc(N3CCN(c4ccc(F)cc4)CC3)c(C#N)c21	41.7*	0.0	-5.9	60.7*	7.5	17.0
Cc1cccn2c(=O)c3cc(C(=O)NCc4ccco4)c(=N)n(C4CCCCC4)c3nc12	15.9	x	x	x	x	x
CCn1c(=O)c2sccc2n2c(CCCC(=O)NCc3cccnc3)nnc12	2.6	x	x	x	x	x
Cc1ccc(N2C(=O)c3ccccc3C2=O)cc1	-7.0	x	-22.9	-1.0	x	x
